Bioassay records as filed in PubChem.
In the library only some 17% were active in any assay of this set; here they are far more common.
HT1080 IDH1KD tx: qHTS for induction of synthetic lethality in tumor cells producing 2HG: qHTS for the HT-1080-IDH1KD cell line. HT-1080 IDH1 knockdown viability, ATP luminescence, 48 h. Potency, µM (top dose mostly 46.1 µM), for inactives: at the highest dose activity, negative = toxicity, actives largely listed as cytotoxic. 360,000 compounds, 2% hits;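 further: 0% = DMSO wells and -100% = cell-free medium wells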
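Knockdown cells (IDH1KD HT-1080) received compounds 2 h after plating at 750 cells/well and were kept 48 h at 37 °C in 5% FBS RPMI. A CellTiter-Glo luminescence read gave % activity for curve fitting.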
HepG2 viability: qHTS for Inhibitors of TGF-b: Cytotox Counterscreen | HepG2 CAGA-GFP viability, ATP luminescence, 18 h | Potency, µM (titrated, usually from 46.1 µM), without a hit: top-dose activity change, negative = cytotoxicity, actives largely listed as cytotoxic | 410,000 compounds, 0.76% hits | AID 588856, 2011
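HepG2 CAGA-GFP cells (1000/well, DMEM with 1% FBS) received compound, then TGF-beta at 500 pg/mL final, and were incubated 18 hours at 37 degrees C. Viability was read by CellTiter-Glo luminescence. Media-only wells were set as complete cell-killing and DMSO as no toxicity.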
TGFb SMAD3 inh: qHTS for Inhibitors of TGF-b. HepG2 CAGA-GFP TGF-b/SMAD3 reporter, GFP fluorescence, 18 h; TGF-beta stimulated, 500 pg/mL final. Potency, µM (highest dose often 46.1 µM), for inactives: top-dose activity, negative = inhibition, most hits filed as inhibitors. 410,000 compounds, 1.2% hits. AID 588855, 2011; further: on the % scale 0 is the no-effect control and ±100 the full control effect; nearly all actives have a fitted effect of over 65% in size
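GFP signal (ex488/em500-530) from TGF-beta-stimulated HEPG2 CAGA-GFP cells, 500 pg/mL final, 18 h at 37 degrees C in DMEM plus 1% FBS, normalized to unstimulated and DMSO-stimulated controls.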
DT40 TDP1 CPT: qHTS for Inhibitors of human tyrosyl-DNA phosphodiesterase 1 (TDP1): qHTS in cells in presence of CPT | chicken DT40 Tdp1-/-;hTDP1 cells + 20 nM CPT, ATP luminescence, 48 h | Potency, µM (top dose mostly 46.2 µM), without a hit: at the top dose activity change, negative = growth inhibition, most hits filed as inhibitors | 420,000 compounds, 12% hits | AID 686979, 2013; further: on the % scale 0 is the no-effect control and ±100 the full control effect; nearly all actives have a fitted effect of over 55% in size
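Cell growth measured by CellTiter-Glo luminescence after a minimum 48 h, 37 C compound exposure with 20 nM CPT in Tdp1-knockout DT40 cells stably expressing hTDP1, seeded 400/well; qHTS titration format.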
HT1080-NT tox: qHTS for induction of synthetic lethality in tumor cells producing 2HG: qHTS for the HT-1080-NT fibrosarcoma cell line; HT-1080-NT fibrosarcoma viability, CellTiter-Glo ATP luminescence, 48 h; Potency, µM (series often up to 46.1 µM), for inactives: top-dose activity, negative = less viability, usual class: cytotoxic; 360,000 compounds, 1.6% hits; AID 686970, 2013;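 further: NT is the 2HG producing partner of a matched IDH1 knockdown line; 0% = DMSO-treated cells and -100% = media-only wells without cells; nearly all actives have a fitted effect of over 55% in size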
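A 48-hour cytotoxicity screen used HT-1080-NT cells plated 2 hours before compound delivery. ATP-based CellTiter-Glo luminescence measured viability, normalized to DMSO and no-cell controls.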
DT40 TDP1 no CPT: qHTS for Inhibitors of human tyrosyl-DNA phosphodiesterase 1 (TDP1): qHTS in cells in absence of CPT; DT40 Tdp1-/- hTDP1 cells, no CPT, ATP luminescence, 48 h; Potency, µM (series often up to 46.2 µM), for inactives: top-dose activity change, negative = growth inhibition, actives largely listed as inhibitors; 420,000 compounds, 15% hits; AID 686978, 2013; further: on the % scale 0 is the no-effect control and ±100 the full control effect; nearly all actives have a fitted effect of over 55% in size
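Seeded 400 DT40-hTDP1 cells/well (vehicle DMSO, no 20 nM CPT); pinned compounds; ≥48 hr at 37 °C; CellTiter-Glo luminescence as viability measure.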
* hit, by the source's call. The call rests on the fitted dose curve; in most records, active means well fitted curve in the direction sought with a large enough effect; inconclusive means small, poorly fitted or top-dose-only effect, or another doubt; inactive means no such curve, though single readings can be large; an effect the other way counts as inactive or inconclusive. Potency means the concentration at half of the fitted maximal effect.

Results for Cc1sc2nc(CSc3nnnn3-c3ccc(Cl)cc3)[nH]c(=O)c2c1C ?
HT1080 IDH1KD tx: -12%; HepG2 viability: -18%; TGFb SMAD3 inh: 26%; DT40 TDP1 CPT: inconclusive; HT1080-NT tox: -2%; DT40 TDP1 no CPT: 16µM*

How did COc1cccc(CNC(=O)[C@@H]2CCCN2C(=O)[C@@H]2CCCN2S(=O)(=O)c2ccc(OC)c(C)c2)c1 do in these assays?
HT1080 IDH1KD tx: 5%; DT40 TDP1 CPT: inconclusive; HT1080-NT tox: 4%; DT40 TDP1 no CPT: inconclusive

What do the screens show for `N#Cc1ncc(Cl)c2ccccc12`?
HT1080 IDH1KD tx: -1%; HepG2 viability: 16µM*; TGFb SMAD3 inh: -16%; DT40 TDP1 CPT: 20%; HT1080-NT tox: 15%; DT40 TDP1 no CPT: 2%

What do the screens show for `Oc1c(C(Nc2nc3ccccc3s2)c2ccco2)ccc2cccnc12` (stereo not drawn)?
HT1080 IDH1KD tx: inconclusive; HepG2 viability: -54%; TGFb SMAD3 inh: inconclusive; DT40 TDP1 CPT: 3.7µM*; HT1080-NT tox: -30%; DT40 TDP1 no CPT: 5.2µM*

How did COc1cccc(/C=C/C(=O)c2ccc3c(c2)OCO3)c1OC do in these assays?
HT1080 IDH1KD tx: inconclusive; HepG2 viability: -45%; TGFb SMAD3 inh: inconclusive; DT40 TDP1 CPT: inconclusive; HT1080-NT tox: -10%; DT40 TDP1 no CPT: 18µM*

What do the screens show for `CCOc1ccc(C(=O)C2CCN(C(=O)c3ccc([N+](=O)[O-])cc3)CC2)cc1`?
HT1080 IDH1KD tx: -15%; HepG2 viability: -19%; TGFb SMAD3 inh: inconclusive; DT40 TDP1 CPT: inconclusive; HT1080-NT tox: -16%; DT40 TDP1 no CPT: 21µM*

Results for CN(Cc1nc(Cc2ccccc2F)no1)Cc1cccc2ncccc12 ?
HT1080 IDH1KD tx: -30%; HepG2 viability: -1%; TGFb SMAD3 inh: -20%; DT40 TDP1 CPT: inconclusive; HT1080-NT tox: -28%; DT40 TDP1 no CPT: 16µM*

What do the screens show for `Cc1cc2nc(-c3ccc(SCC(=O)N4CCc5ccccc54)nc3)[nH]c2cc1C`?
HT1080 IDH1KD tx: 0%; HepG2 viability: -10%; TGFb SMAD3 inh: inconclusive; DT40 TDP1 CPT: 9.2µM*; HT1080-NT tox: -10%; DT40 TDP1 no CPT: 23µM*

What do the screens show for `CN1CCN(Cc2nc3c(c(=O)n(C)c(=O)n3C)n2CCCc2ccccc2)CC1`?
HT1080 IDH1KD tx: 2%; HepG2 viability: -7%; TGFb SMAD3 inh: -6%; DT40 TDP1 CPT: -8%; HT1080-NT tox: 6%; DT40 TDP1 no CPT: -14%

Results for Cc1ccnc2ccc(-c3nc4ccccc4o3)cc12 ?
HT1080 IDH1KD tx: -10%; HepG2 viability: -18%; TGFb SMAD3 inh: 18%; DT40 TDP1 CPT: 21µM*; HT1080-NT tox: -1%; DT40 TDP1 no CPT: 10µM*

What do the screens show for `Cn1nc(C(=O)NNC(=O)c2cccc(Cl)c2)ccc1=O`?
HT1080 IDH1KD tx: 2%; HepG2 viability: 18%; TGFb SMAD3 inh: 9%; DT40 TDP1 CPT: 13%; HT1080-NT tox: 5%; DT40 TDP1 no CPT: 0%

How did CN(Cc1ccccc1F)C(=O)c1ccc(Oc2ccccc2)cc1 do in these assays?
HT1080 IDH1KD tx: 1%; HepG2 viability: -14%; TGFb SMAD3 inh: inconclusive; DT40 TDP1 CPT: inconclusive; HT1080-NT tox: 1%; DT40 TDP1 no CPT: 5%

What do the screens show for `CCOCN(C(=O)Cn1c(COC)nc2ccccc21)c1c(C)cccc1CC`?
HT1080 IDH1KD tx: -1%; HepG2 viability: -30%; TGFb SMAD3 inh: -22%; DT40 TDP1 CPT: inconclusive; HT1080-NT tox: 1%; DT40 TDP1 no CPT: inconclusive

What do the screens show for `Cc1ccc(-c2nc3cccnc3s2)cc1NS(=O)(=O)c1ccc2c(c1)CCCC2`?
HT1080 IDH1KD tx: -2%; HepG2 viability: -14%; TGFb SMAD3 inh: 5%; DT40 TDP1 CPT: -20%; HT1080-NT tox: -2%; DT40 TDP1 no CPT: inconclusive

How did CCCCN(C)c1c(C)nc2ccc(C(=O)NCCc3c[nH]c4ccccc34)cn12 do in these assays?
HT1080 IDH1KD tx: inconclusive; HepG2 viability: -19%; TGFb SMAD3 inh: inconclusive; DT40 TDP1 CPT: inconclusive; HT1080-NT tox: inconclusive; DT40 TDP1 no CPT: inconclusive

How did CCCCN1C(=O)C(O)(c2c(C)[nH]c3ccccc23)c2cc(Br)ccc21 (stereo not drawn) do in these assays?
HepG2 viability: -100%; DT40 TDP1 CPT: 5.8µM*; DT40 TDP1 no CPT: 4.1µM*

What do the screens show for `CCN(CC)CCn1c(=N)n(CC(=O)c2ccc(C)cc2)c2ccccc21`?
HT1080 IDH1KD tx: inconclusive; HepG2 viability: -36%; TGFb SMAD3 inh: -22%; DT40 TDP1 CPT: 16µM*; HT1080-NT tox: -25%; DT40 TDP1 no CPT: 13µM*

Results for Cc1ccc(N=c2c([N+](=O)[O-])nn(-c3ccc4c(c3)OCCO4)n2O)cc1F ?
HT1080 IDH1KD tx: 1%; HepG2 viability: -2%; TGFb SMAD3 inh: 7%; DT40 TDP1 CPT: inconclusive; HT1080-NT tox: -13%; DT40 TDP1 no CPT: inconclusive

Results for Cc1ccc(C(=O)O/N=C(\N)Cc2cccs2)cc1[N+](=O)[O-] ?
HT1080 IDH1KD tx: 6%; HepG2 viability: -5%; TGFb SMAD3 inh: -1%; DT40 TDP1 CPT: -20%; HT1080-NT tox: -4%; DT40 TDP1 no CPT: -8%

Results for Nc1[nH]n2c(=O)cc(-c3ccccc3)nc2c1N=Nc1ccccc1 ?
HT1080 IDH1KD tx: inconclusive; HepG2 viability: -30%; TGFb SMAD3 inh: -16%; DT40 TDP1 CPT: 3.3µM*; HT1080-NT tox: inconclusive; DT40 TDP1 no CPT: 5.2µM*

How did O=C(Nc1ncc(Cc2ccc(F)cc2)s1)c1ccc2c(c1)CC(c1ccccc1)OC2=O (stereo not drawn) do in these assays?
HepG2 viability: -1%; TGFb SMAD3 inh: 11%; DT40 TDP1 CPT: inconclusive; DT40 TDP1 no CPT: 23µM*

Results for CCNc1nc(NCC)nc(-n2cc(C(=O)c3cc(Cl)ccc3O)cn2)n1 ?
HepG2 viability: 10%; TGFb SMAD3 inh: 25%; DT40 TDP1 CPT: inconclusive; DT40 TDP1 no CPT: 10µM*

Results for CCc1ccc(NC(=O)N2CCN(Cc3cc(=O)n4nc(-c5ccccc5OC)sc4n3)CC2)cc1 ?
HepG2 viability: -3%; TGFb SMAD3 inh: -9%; DT40 TDP1 CPT: inconclusive; DT40 TDP1 no CPT: 15µM*

Results for COc1ccc(CCC(=O)Nc2cccc(S(=O)(=O)N(C)C)c2)cc1OC ?
HT1080 IDH1KD tx: 6%; HepG2 viability: -22%; TGFb SMAD3 inh: -21%; DT40 TDP1 CPT: 1%; HT1080-NT tox: 3%; DT40 TDP1 no CPT: -50%
